In PubChem BioAssay (NCI):
About 79,000 compounds went through this panel and 15% of them were active in at least one assay; those are over-represented in the sample as a whole. Values without a mark were called inactive. Activity calls are given as the source filed them. Cut-off read from the data, not from the text of the source: active = growth inhibition above about 70%; inactive = the rest.

How the values were obtained:
[1] = NCI Yeast Anticancer Drug Screen. Data for the rad50 strain (AID 155);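 note: 0% = growth of vehicle-only cultures of the same strain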; settings: S. cerevisiae rad50 strain growth inhibition, hits give high values
Procedure, shortened: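 Relative growth inhibition (compound vs vehicle) was measured in yeast with a defined repair-gene alteration.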

[2] = NCI Yeast Anticancer Drug Screen. Data for the mec2-1 strain (AID 157); settings: S. cerevisiae mec2-1 strain, hits give high values
Procedure, shortened: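 Each compound was tested on mec2-1 yeast, a strain altered in DNA damage repair or cell cycle control. Growth inhibition is reported relative to vehicle.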

[3] = NCI Yeast Anticancer Drug Screen. Data for the sgs1 mgt1 strain (AID 161);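 note: 0% = growth of cultures given vehicle only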; settings: S. cerevisiae sgs1 mgt1 strain, hits give high values
Procedure, shortened: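 Read-out: growth inhibition vs vehicle controls. Cells: mutant yeast strain deficient in DNA damage repair.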

[4] = NCI Yeast Anticancer Drug Screen. Data for the cln2 rad14 strain (AID 165);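 note: 0% = growth equal to vehicle treated cultures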; settings: S. cerevisiae cln2 rad14 strain, hits give high values
Procedure, shortened: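 Test compounds were added to cln2 rad14 yeast cultures; inhibition of growth was then determined by comparison with vehicle treatment.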

[5] = NCI Yeast Anticancer Drug Screen. Data for the bub3 strain (AID 167); settings: S. cerevisiae bub3 mutant strain, hits give high values
Procedure, shortened: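 Screening used yeast with an engineered genetic alteration affecting cell cycle control. Compound-exposed cultures were compared with vehicle cultures, and reduced growth was taken as inhibition.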

[6] = NCI Yeast Anticancer Drug Screen. Data for the mlh1 rad18 strain (AID 175); settings: S. cerevisiae mlh1 rad18 strain growth inhibition, hits give high values
Procedure, shortened: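 Inhibition values reflect reduced growth of mutant yeast versus vehicle-treated controls following compound exposure; the mutations affect DNA damage repair.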

[7] = at 5.0 µM (retest, dose inferred, filed as 0.5)
[8] = at 50.0 µM (retest, dose inferred, filed as 5.0)

NC(=S)N/N=C/c1ncccc1O
growth inhibition [1, 7]: -157% | growth inhibition [1, 8]: -91% | growth inhibition ([1]; at 50.0 µM): 24.4% | growth inhibition [2, 7]: -50% | growth inhibition [2, 8]: 19% | growth inhibition ([2]; at 50.0 µM): 80.2% (active) | growth inhibition [3, 7]: -63% | growth inhibition [3, 8]: -30% | growth inhibition ([3]; at 50.0 µM): 7.55% | growth inhibition [4, 7]: -68% | growth inhibition [4, 8]: -73% | growth inhibition ([4]; at 50.0 µM): -23.4% | growth inhibition [5, 7]: -74% | growth inhibition [5, 8]: -78% | growth inhibition ([5]; at 50.0 µM): -7.5% | growth inhibition [6, 7]: -123% | growth inhibition [6, 8]: -101% | growth inhibition ([6]; at 50.0 µM): 21.4%

COc1cc(N(CCC#N)CCC#N)ccc1/C(N=Nc1ccc([N+](=O)[O-])cc1)=N/NC(=O)c1cc(Br)ccc1O
growth inhibition [1, 7]: 6% | growth inhibition [1, 8]: 27% | growth inhibition ([1]; at 50.0 µM): 63% | growth inhibition [2, 7]: 14% | growth inhibition [2, 8]: 42% | growth inhibition ([2]; at 50.0 µM): 44.6% | growth inhibition [3, 7]: -6% | growth inhibition [3, 8]: 35% | growth inhibition ([3]; at 50.0 µM): 40.6% | growth inhibition [4, 7]: 10% | growth inhibition [4, 8]: 11% | growth inhibition ([4]; at 50.0 µM): 55.1% | growth inhibition [5, 7]: 8% | growth inhibition [5, 8]: 48% | growth inhibition ([5]; at 50.0 µM): 51% | growth inhibition [6, 7]: 15% | growth inhibition [6, 8]: 37% | growth inhibition ([6]; at 50.0 µM): 46.1%

CC1C(c2ccccc2)OCCN1C(=S)Nc1ccc(S(=O)(=O)N2CCCCC2)cc1 (configuration not stated)
growth inhibition [1, 7]: 46% | growth inhibition [1, 8]: 86% (active) | growth inhibition ([1]; at 50.0 µM): 85.4% (active) | growth inhibition [2, 7]: 46% | growth inhibition [2, 8]: 84% (active) | growth inhibition ([2]; at 50.0 µM): 89.2% (active) | growth inhibition [3, 7]: 65% | growth inhibition [3, 8]: 97% (active) | growth inhibition ([3]; at 50.0 µM): 91.5% (active) | growth inhibition [4, 7]: 62% | growth inhibition [4, 8]: 96% (active) | growth inhibition ([4]; at 50.0 µM): 89.7% (active) | growth inhibition [5, 7]: 73% (active) | growth inhibition [5, 8]: 96% (active) | growth inhibition ([5]; at 50.0 µM): 90.1% (active) | growth inhibition [6, 7]: 43% | growth inhibition [6, 8]: 88% (active) | growth inhibition ([6]; at 50.0 µM): 86.4% (active)

COc1cccc(N=N/C(=N\NC(=O)c2cc(Br)ccc2O)c2ccc(N(CCC#N)CCC#N)cc2OC)c1
growth inhibition [1, 7]: 17% | growth inhibition [1, 8]: 30% | growth inhibition ([1]; at 50.0 µM): 72% (active) | growth inhibition [2, 7]: 22% | growth inhibition [2, 8]: 35% | growth inhibition ([2]; at 50.0 µM): 48.9% | growth inhibition [3, 7]: -8% | growth inhibition [3, 8]: 34% | growth inhibition ([3]; at 50.0 µM): 34.5% | growth inhibition [4, 7]: 0% | growth inhibition [4, 8]: 19% | growth inhibition ([4]; at 50.0 µM): 20.9% | growth inhibition [5, 7]: -2% | growth inhibition [5, 8]: 42% | growth inhibition ([5]; at 50.0 µM): 39.4% | growth inhibition [6, 7]: 26% | growth inhibition [6, 8]: 43% | growth inhibition ([6]; at 50.0 µM): 76.2% (active)

Cc1ccccc1N=C(N)Nc1ccccc1C (tested in a mixture with another compound)
growth inhibition [1, 7]: 0% | growth inhibition [1, 8]: 15% | growth inhibition ([1]; at 50.0 µM): 12.9% | growth inhibition [2, 7]: -2% | growth inhibition [2, 8]: 7% | growth inhibition ([2]; at 50.0 µM): 27.8% | growth inhibition [3, 7]: -1% | growth inhibition [3, 8]: 5% | growth inhibition ([3]; at 50.0 µM): 30.6% | growth inhibition [4, 7]: -2% | growth inhibition [4, 8]: -16% | growth inhibition ([4]; at 50.0 µM): -62.5% | growth inhibition [5, 7]: 3% | growth inhibition [5, 8]: 11% | growth inhibition ([5]; at 50.0 µM): 11.5% | growth inhibition [6, 7]: -2% | growth inhibition [6, 8]: 13% | growth inhibition ([6]; at 50.0 µM): 28.6%

Clc1ccccc1C(c1ccccc1)(c1ccccc1)n1ccnc1
growth inhibition [1, 7]: 44% | growth inhibition [1, 8]: 99% (active) | growth inhibition ([1]; at 50.0 µM): 99.3% (active) | growth inhibition [2, 7]: 20% | growth inhibition [2, 8]: 99% (active) | growth inhibition ([2]; at 50.0 µM): 99.8% (active) | growth inhibition [3, 7]: 53% | growth inhibition [3, 8]: 99% (active) | growth inhibition ([3]; at 50.0 µM): 99.6% (active) | growth inhibition [4, 7]: 18% | growth inhibition [4, 8]: 99% (active) | growth inhibition ([4]; at 50.0 µM): 99.2% (active) | growth inhibition [5, 7]: 34% | growth inhibition [5, 8]: 99% (active) | growth inhibition ([5]; at 50.0 µM): 99.6% (active) | growth inhibition [6, 7]: 30% | growth inhibition [6, 8]: 99% (active) | growth inhibition ([6]; at 50.0 µM): 99.7% (active)

CC1(C)CCC[C@]2(C)[C@@H](C=O)C(C=O)=CC[C@@H]12
growth inhibition [1, 7]: 25% | growth inhibition [1, 8]: 90% (active) | growth inhibition ([1]; at 50.0 µM): 91.3% (active) | growth inhibition [2, 7]: 23% | growth inhibition [2, 8]: 96% (active) | growth inhibition ([2]; at 50.0 µM): 90.8% (active) | growth inhibition [3, 7]: 22% | growth inhibition [3, 8]: 84% (active) | growth inhibition ([3]; at 50.0 µM): 88.4% (active) | growth inhibition [4, 7]: 23% | growth inhibition [4, 8]: 81% (active) | growth inhibition ([4]; at 50.0 µM): 90.2% (active) | growth inhibition [5, 7]: 19% | growth inhibition [5, 8]: 88% (active) | growth inhibition ([5]; at 50.0 µM): 90.3% (active) | growth inhibition [6, 7]: 21% | growth inhibition [6, 8]: 91% (active) | growth inhibition ([6]; at 50.0 µM): 86.9% (active)

CCOC(=O)c1cc(CC)sc1NC(=O)CC(C)=O
growth inhibition [1, 7]: 42% | growth inhibition [1, 8]: 58% | growth inhibition ([1]; at 50.0 µM): 46% | growth inhibition [2, 7]: 35% | growth inhibition [2, 8]: 53% | growth inhibition ([2]; at 50.0 µM): 17.9% | growth inhibition [3, 7]: 42% | growth inhibition [3, 8]: 56% | growth inhibition ([3]; at 50.0 µM): 57.2% | growth inhibition [4, 7]: 38% | growth inhibition [4, 8]: 44% | growth inhibition ([4]; at 50.0 µM): 59.5% | growth inhibition [5, 7]: 44% | growth inhibition [5, 8]: 78% (active) | growth inhibition ([5]; at 50.0 µM): 70.8% (active) | growth inhibition [6, 7]: 46% | growth inhibition [6, 8]: 71% (active) | growth inhibition ([6]; at 50.0 µM): 61.1%

COc1cc(OC)c(/C=C/c2c3ccccc3cc[n+]2C)c(OC)c1
growth inhibition [1, 7]: 66% | growth inhibition [1, 8]: 77% (active) | growth inhibition ([1]; at 50.0 µM): 61.6% | growth inhibition [2, 7]: 33% | growth inhibition [2, 8]: 54% | growth inhibition ([2]; at 50.0 µM): 49.5% | growth inhibition [3, 7]: 67% | growth inhibition [3, 8]: 84% (active) | growth inhibition ([3]; at 50.0 µM): 69.5% | growth inhibition [4, 7]: 46% | growth inhibition [4, 8]: 64% | growth inhibition ([4]; at 50.0 µM): 9.85% | growth inhibition [5, 7]: 67% | growth inhibition [5, 8]: 79% (active) | growth inhibition ([5]; at 50.0 µM): 59.3% | growth inhibition [6, 7]: 50% | growth inhibition [6, 8]: 68% | growth inhibition ([6]; at 50.0 µM): 54.1%
